Reference: the supplement of paper PMC7156485
Unmarked numbers belong to inactive results.

System: TDF
Test: H1.0 immunofluorescence intensity relative to DMSO (% of DMSO); higher = stronger H1.0 induction, active = 120 or more
Conditions: concentration: 10 µM; 24 h
In short: (§1)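 Treatment: HCC1569 and TDF cells, 800 per well in 384-well plates with RPMI and 10% FBS, were given compounds at 10 µM for 24 h at 37 °C, in triplicate. Readout: after 3.7% formaldehyde fixation, cells were stained with a rabbit anti-H1.0 antibody, an AlexaFluor 647 secondary and DAPI. Reported values are H1.0 nuclear intensity or cell number as percent of the plate control, taken as the median of replicates, with positional smoothing for HCC1569.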
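Also: TDF is a line of transformed human dermal fibroblasts of mesenchymal origin.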

SMILES	H1.0 immunofluorescence intensity
OCC1OC(Oc2ccc(O)cc2)C(O)C(O)C1O (stereo not drawn) [Arbutin]	102
CNC1(C)C2CCC(C2)C1(C)C.Cl (stereo not drawn) [Mecamylamine hydrochloride]	94.1
CCCCCCC=CC=CCCCCCCCC(=O)O [9(Z), 11(Z)-octadecadienoic acid]	107
O=C(CCCN1CCC(O)(c2cccc(C(F)(F)F)c2)CC1)c1ccc(F)cc1 [Trifluperidol]	97.3
CCCCC=CCCCCCCCC(=O)O [9(E)-Tetradecenoic acid]	98.8
CCOc1ccc2ccc(=O)oc2c1 [7-ethoxy-2H-chromen-2-one]	93.7
O=C(O)CCCC(O)C=CC=CC=CC(O)CC=CCCCCCO (stereo not drawn) [20-Hydroxy-leukotriene B4]	95.2
c1ccc2c(Cc3c[nH]c4ccccc34)c[nH]c2c1 [Diindolylmethane]	98.8
COc1cc2c(c(OC)c1OC)-c1c(cc3c(c1OC)OCO3)CC(C)C(C)(O)C2OC(=O)c1ccccc1 (stereo not drawn) [Schisantherin A]	98.5
CN(C)NN=C1N=CN=C1C(N)=O [Dacarbazine]	97.8
O=C(Nc1ccc(N2CCOCC2)c(S(=O)(=O)Nc2ccccc2Cl)c1)c1ccncc1 [Chk2 Inhibitor]	87.3
CSc1nc(N)c2ncn(C3OC(COP(=O)([O-])OP(=O)([O-])OP(=O)([O-])[O-])C(O)C3O)c2n1.[Na+].[Na+].[Na+].[Na+] (stereo not drawn) [2-Methylthioadenosine triphosphate tetrasodium]	93
CCOP(=O)(OCC)C(=Cc1cc(C(C)(C)C)c(O)c(C(C)(C)C)c1)P(=O)(OCC)OCC	93.9
C=C1C(=CC=C2CCCC3(C)C2CCC3C(C)C=CC(O)C2CC2)CC(O)CC1O (stereo not drawn) [Calcipotriene]	91.9
C[C@]12CCC(=O)C=C1CC[C@@H]1[C@@H]2[C@@H](O)C[C@@]2(C)[C@H]1CC[C@]2(O)C(=O)COC(=O)CCC(=O)[O-].[Na+]	82.3
CC(C)(C)c1nc2c3cc[nH]c(=O)c3c3cc(F)ccc3c2[nH]1 [JAK Inhibitor I]	90.3
O=C(O)c1cn(-c2ccc(F)cc2)c2cc(N3CCNCC3)c(F)cc2c1=O [Sarafloxacin]	99.5
N#CC(=Cc1ccc(O)c(O)c1)C(=O)NCc1ccccc1 [Tyrphostin AG 490]	88.7
CC(CS)C(=O)N1CCCC1C(=O)O (stereo not drawn) [Captopril]	97.6
CCCN(CCC)C(=O)C(CCC(=O)O)NC(=O)c1ccccc1 (stereo not drawn) [Proglumide]	88.6
O=C(O)CCCC=CCC1C(O)CC(O)C1C=CC(O)COc1cccc(Cl)c1.[Na] (stereo not drawn)	96.8
CC(C)CCNC(=O)C(CC(C)C)NC(=O)C1OC1C(=O)O (stereo not drawn)	100
CC12CCC3c4ccc(O)cc4CCC3C1CC(O)C2O (stereo not drawn) [Estriol]	101
CC(C)N(CCC(=O)c1ccc2ccccc2c1)Cc1ccccc1.Cl	102
CCC(C)C(=O)OC1CCC=C2C=CC(C)C(CCC3CC(O)CC(=O)O3)C21 (stereo not drawn) [Mevastatin]	123 (active)
CC1=C2C(=COC(C)C2C)C(=O)C(C(=O)O)=C1O (stereo not drawn) [Citrinin]	101
COc1cc(CCC(C)=O)ccc1O [Vannilylacetone]	95.6
CCn1cc(C(=O)O)c(=O)c2cc(F)c(N3CCNCC3)cc21 [Norfloxacin]	105

System: HCC1569
Test: H1.0 immunofluorescence intensity relative to DMSO (% of DMSO); higher = stronger H1.0 induction, active = 140 or more
Conditions: concentration: 10 µM; 24 h
In short: as §1

SMILES	H1.0 immunofluorescence intensity
Cl.Cl.OCCN1CCN(CCC=C2c3ccccc3Sc3ccc(C(F)(F)F)cc32)CC1 [cis-(Z)-Flupenthixol dihydrochloride]	125
CCC(C(=O)C(C)C(O)C(C)CCc1ccc(C)c(O)c1C(=O)[O-])C1OC(CC)(C2CCC(O)(CC)C(C)O2)CC1C.[Na+] (stereo not drawn) [Lasalocid A]	94.6
O=C(O)CNC(=O)C(=O)O [2-(carboxymethylamino)-2-oxoacetic acid]	83.7
COc1cc2nccc(Oc3ccc(NC(=O)Nc4ccc(F)cc4F)c(F)c3)c2cc1OC	108
COC1(C2=NCCN2)COc2ccccc2O1.Cl (stereo not drawn)	102
O=c1cc(N2CCOCC2)oc2c1ccc1ccccc12 [NU 7026 - 2-(4-Morpholinyl)-4H-naphthol[1,2-b]pyran-4-one]	105
CCCCCCCCCCCCCCCC(=O)C(F)(F)F	94.4
NC(=O)c1ccc(-c2nc(-c3ccc4c(c3)OCCO4)c(-c3ccccn3)[nH]2)cc1 [Casein Kinase I Inhibitor, D4476]	127
Cl.NCCS [Cysteamine hydrochloride]	101
CNCCC(Oc1ccccc1OC)c1ccccc1.Cl (stereo not drawn) [Nisoxetine.HCl]	109
CN(C)CCN1C(=O)c2ccccc2N(C)c2ccccc21 [Dibenzepine]	111
Cc1cccc(C)c1OCC(N)C(C)C.I (stereo not drawn)	94.3
OCC1OC(Oc2ccc(O)cc2)C(O)C(O)C1O (stereo not drawn) [Arbutin]	92.1
CNC1(C)C2CCC(C2)C1(C)C.Cl (stereo not drawn) [Mecamylamine hydrochloride]	93.5
CCCCCCC=CC=CCCCCCCCC(=O)O [9(Z), 11(Z)-octadecadienoic acid]	103
O=C(CCCN1CCC(O)(c2cccc(C(F)(F)F)c2)CC1)c1ccc(F)cc1 [Trifluperidol]	102
CCCCC=CCCCCCCCC(=O)O [9(E)-Tetradecenoic acid]	98
CCOc1ccc2ccc(=O)oc2c1 [7-ethoxy-2H-chromen-2-one]	103
O=C(O)CCCC(O)C=CC=CC=CC(O)CC=CCCCCCO (stereo not drawn) [20-Hydroxy-leukotriene B4]	108
c1ccc2c(Cc3c[nH]c4ccccc34)c[nH]c2c1 [Diindolylmethane]	91.6

SMILES	H1.0 immunofluorescence intensity
COc1cc2c(c(OC)c1OC)-c1c(cc3c(c1OC)OCO3)CC(C)C(C)(O)C2OC(=O)c1ccccc1 (stereo not drawn) [Schisantherin A]	97.7
CN(C)NN=C1N=CN=C1C(N)=O [Dacarbazine]	101
O=C(Nc1ccc(N2CCOCC2)c(S(=O)(=O)Nc2ccccc2Cl)c1)c1ccncc1 [Chk2 Inhibitor]	99.5
CSc1nc(N)c2ncn(C3OC(COP(=O)([O-])OP(=O)([O-])OP(=O)([O-])[O-])C(O)C3O)c2n1.[Na+].[Na+].[Na+].[Na+] (stereo not drawn) [2-Methylthioadenosine triphosphate tetrasodium]	95.7
CCOP(=O)(OCC)C(=Cc1cc(C(C)(C)C)c(O)c(C(C)(C)C)c1)P(=O)(OCC)OCC	124
C=C1C(=CC=C2CCCC3(C)C2CCC3C(C)C=CC(O)C2CC2)CC(O)CC1O (stereo not drawn) [Calcipotriene]	115
C[C@]12CCC(=O)C=C1CC[C@@H]1[C@@H]2[C@@H](O)C[C@@]2(C)[C@H]1CC[C@]2(O)C(=O)COC(=O)CCC(=O)[O-].[Na+]	103
CC(C)(C)c1nc2c3cc[nH]c(=O)c3c3cc(F)ccc3c2[nH]1 [JAK Inhibitor I]	126
O=C(O)c1cn(-c2ccc(F)cc2)c2cc(N3CCNCC3)c(F)cc2c1=O [Sarafloxacin]	95.9
N#CC(=Cc1ccc(O)c(O)c1)C(=O)NCc1ccccc1 [Tyrphostin AG 490]	99.7
CC(CS)C(=O)N1CCCC1C(=O)O (stereo not drawn) [Captopril]	96.7
CCCN(CCC)C(=O)C(CCC(=O)O)NC(=O)c1ccccc1 (stereo not drawn) [Proglumide]	88
O=C(O)CCCC=CCC1C(O)CC(O)C1C=CC(O)COc1cccc(Cl)c1.[Na] (stereo not drawn)	92.6
CC(C)CCNC(=O)C(CC(C)C)NC(=O)C1OC1C(=O)O (stereo not drawn)	92.5
CC12CCC3c4ccc(O)cc4CCC3C1CC(O)C2O (stereo not drawn) [Estriol]	113
CC(C)N(CCC(=O)c1ccc2ccccc2c1)Cc1ccccc1.Cl	119
CCC(C)C(=O)OC1CCC=C2C=CC(C)C(CCC3CC(O)CC(=O)O3)C21 (stereo not drawn) [Mevastatin]	95
CC1=C2C(=COC(C)C2C)C(=O)C(C(=O)O)=C1O (stereo not drawn) [Citrinin]	97.8
COc1cc(CCC(C)=O)ccc1O [Vannilylacetone]	93.5
CCn1cc(C(=O)O)c(=O)c2cc(F)c(N3CCNCC3)cc21 [Norfloxacin]	101
